An excerpt weighted towards active compounds, which were near 4.6% of everything screened.
TRHR ag – qHTS for Small Molecule Agonists and Allosteric Enhancers of Human TRH Receptor: Primary Screen for Agonists. hit rate 0.18% among 360,000. Thyrotropin-releasing hormone receptor (Homo sapiens), P34981. TRHR cells, calcium flux fluo-8, FDSS agonist mode. activation, % at 2 µM
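Fluo-8-loaded TRHR cells; 10 s baseline, compound added, kinetic Ca2+ fluorescence read 1/s, agonist mode.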
TRHR PAM – qHTS for Small Molecule Agonists and Allosteric Enhancers of Human TRH Receptor: Primary Screen for Enhancers; hit rate 0.66% among 360,000; enhancement, % at 2 µM; TRHR cells, fluo-8 calcium fluorescence, EC20 TRH enhancement; Thyrotropin-releasing hormone receptor (Homo sapiens), P34981; AID 493056, 2011; in the data active = enhancement above about 30%
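Enhancer read-out: after compound pinning and an initial kinetic agonist-mode read, an EC20 of TRH (10 nM final) was injected and fluo-8 calcium signal (Ex 480/Em 530) followed at 1 s/cycle for 100 cycles in TRHR-expressing cells.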
D1 PAM – Potentiators of Human D1 Dopamine Receptor: qHTS. hit rate 0.036% among 360,000. potentiation, % at 10 µM. D(1A) dopamine receptor (Homo sapiens), P21728. HEK293 TREx D1 cells, calcium flux, dopamine EC20 potentiation; in the data active = potentiation above about 30%
Target sequence (P21728 whole entry, looked up): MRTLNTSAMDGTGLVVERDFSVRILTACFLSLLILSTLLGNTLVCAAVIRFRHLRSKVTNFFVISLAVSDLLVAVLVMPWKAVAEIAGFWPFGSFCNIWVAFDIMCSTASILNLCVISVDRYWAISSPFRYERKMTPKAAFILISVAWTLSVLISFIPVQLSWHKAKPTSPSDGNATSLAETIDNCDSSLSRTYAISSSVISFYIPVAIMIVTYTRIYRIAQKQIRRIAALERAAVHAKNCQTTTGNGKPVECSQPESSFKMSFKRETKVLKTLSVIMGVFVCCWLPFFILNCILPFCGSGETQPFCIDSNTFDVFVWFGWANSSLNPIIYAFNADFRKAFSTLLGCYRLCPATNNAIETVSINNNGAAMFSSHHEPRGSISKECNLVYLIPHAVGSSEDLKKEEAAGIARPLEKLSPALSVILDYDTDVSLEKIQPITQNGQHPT
D1 antag – Antagonist of Human D 1 Dopamine Receptor: qHTS; D(1A) dopamine receptor (Homo sapiens), P21728; HEK293 TREx D1 cells, calcium flux, dopamine EC80; active compounds read low; activity change, negative = inhibition, % at 10 µM; hit rate 3.2% among 360,000; in the data active = activity change below about -30%
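Compound effects on dopamine-evoked calcium signalling were measured in tetracycline-induced HEK293 Trex D1 cells. Dopamine at EC80 followed a 180 s compound pre-read, and fluorescence was tracked kinetically for 180 s more.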
D1 ag – Allosteric Agonists of the Human D1 Dopamine Receptor: qHTS | D(1A) dopamine receptor (Homo sapiens), P21728 | HEK293 T-REx D1 cells, calcium flux, agonist mode | activation, % at 2 µM | hit rate 1% among 360,000 | AID 504660, 2011
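Inducible HEK293 T-REx D1 cells, force-coupled to calcium signalling, were plated at 4000 cells/well with tetracycline and held overnight at 30 C. After no-wash calcium dye loading, compound-evoked calcium rise over 180 s flagged agonists.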
Epigenetic derep – Quantitative High-Throughput Screen for Regulators of Epigenetic Control | Potency, µM (titrated, usually from 53.9 µM), actives largely listed as activators | murine LDR cells, GFP reporter derepression, 30 h | AID 1865, 2009 | hit rate 0.2% among 280,000; active = well fitted activation curve with a large enough effect; inconclusive = small, poorly fitted or top-dose-only effect; also: nearly all actives have a fitted effect of over 60% in size
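In this reporter-derepression format, murine cells bearing a silenced integrated CMV-GFP locus incubate with test compound (30 h, 37 C), then are washed and imaged; fluorescent objects of 20–120 um count as induced cells.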
Large screens that a line does not name were inactive. Rule as the data show it, unless noted: active = activation above about 30%; inactive = the rest.

CC1CCC(C(C)C)C(OC(=O)Cn2c(COc3ccccc3)[n+](C)c3ccccc32)C1 (stereo not given)	D1 ag 41
CCOc1ccc(-n2c(O)c(/C=C3\C=Nc4ccccc43)c(=O)[nH]c2=O)cc1	D1 ag 32 (no result: Epigenetic derep)
CN1C[C@H](CO)C=C2c3cccc4[nH]cc(c34)C[C@@H]21	none (no result: TRHR ag, TRHR PAM, D1 PAM, D1 antag, D1 ag)
CC1OC(O[C@H]2C[C@@H](O)[C@]3(CO)[C@@H]4C(CC[C@]3(O)C2)[C@@]2(O)CC[C@H](C3=CC(=O)OC3)[C@@]2(C)C[C@H]4O)C(O)C(O)C1O (stereo not given in full)	none (no result: TRHR ag, TRHR PAM, D1 PAM, D1 antag, D1 ag)
COC(=O)C1=C(c2cccc(OCc3ccccc3)c2)C[C@@H]2CC[C@H]1N2C(=O)NCc1ccc(OC)cc1	D1 PAM 41 (no result: Epigenetic derep)
COC(=O)[C@]1(C)CC[C@@]2(C)CC[C@@]3(C)C4=CC=C5C(=CC(=O)C(O)=C5C)[C@@]4(C)CC[C@@]3(C)C2C1 (stereo not given in full)	none (no result: TRHR ag, TRHR PAM, D1 PAM, D1 antag, D1 ag)
CCS(=O)CCSP(=O)(OC)OC (stereo not given)	none (no result: TRHR ag, TRHR PAM, D1 PAM, D1 antag, D1 ag)
COc1cc(CN2CCN(c3cc(C)ccc3C)CC2)ccc1O	D1 antag -89
Cc1ccc(-c2cc(-c3ccc(C)cc3)[n+](-c3ccc(C(=O)O)cc3)c(-c3ccc(C)cc3)c2)cc1	none (no result: Epigenetic derep)
CN(c1ccc(OCC(=O)N2CCN(C/C=C/c3ccccc3)CC2)cc1)S(=O)(=O)c1cccs1	D1 antag -43
N#Cc1ccc(NC(=O)CN2C(=O)NC3(CCCCCCC3)C2=O)cc1Cl	D1 antag -57 (no result: Epigenetic derep)
CCC1/C=C/C=CCC(C)C(O)[C@@](C)(O)C(=O)C(C)C(O)C(C)C(=O)C(C)C(O)C(C)C=CC(=O)O[C@H]2C(C)C(CC1)O[C@]1(CCC(C)C(CC(C)O)O1)C2C (stereo not given in full)	none (no result: TRHR ag, TRHR PAM, D1 PAM, D1 antag, D1 ag)
FC(F)(F)c1ccccc1NC1=NCCCS1	none (no result: Epigenetic derep)
CCN(CC)c1ccc(N=Cc2c(O)n(CCc3ccc(OC)c(OC)c3)c(=O)[nH]c2=O)cc1	D1 ag 40, Epigenetic derep inconclusive
CCCCCCCCCOc1ccc2[nH]cc(CCN)c2c1	none
CC1OC(OC2C(O)CC(OC3C(O)CC(OC4CCC5(C)C(CCC6C5CCC5(C)C(C7=CC(=O)OC7)CCC65O)C4)OC3C)OC2C)CC(O)C1O (stereo not given)	none (no result: TRHR ag, TRHR PAM, D1 PAM, D1 antag, D1 ag)
COc1ccccc1OP(=O)(Nc1ccc(Br)cc1)Oc1ccccc1OC	D1 antag -47 (no result: Epigenetic derep)
CC[C@H](CO)NC(=O)[C@H]1C=C2c3cccc4[nH]cc(c34)C[C@@H]2N(C)C1	none (no result: TRHR ag, TRHR PAM, D1 PAM, D1 antag, D1 ag)
C=CCN1CCC2(C)c3cc(O)ccc3C[C@H]1[C@H]2C	none (no result: TRHR ag, TRHR PAM, D1 PAM, D1 antag, D1 ag)
COc1ccccc1CCNC1CCC(C(C)(C)C)CC1 (stereo not given)	D1 ag 89
CCCNC(=O)c1c(N)n(Cc2ccco2)c2nc3ccccc3nc12	none (no result: D1 antag)
Cc1ccc(C[n+]2c(-c3ccc(C)cc3)cc(-c3ccc(C)cc3)cc2-c2ccc(C)cc2)cc1	D1 ag 39 (no result: Epigenetic derep)
CC(C(=O)N1CCC2(CC1)OCCO2)C1Sc2ccccc2NC1=O (stereo not given)	TRHR PAM 35
COCCN1C(=O)NC(=O)/C(=C\c2ccc(Br)cc2)C1=O	D1 antag -55
CN1CCN(c2ncnc(Cl)c2N)CC1	none
CN1CC=C(/C=C/c2ccc(-c3ccccc3)cc2)CC1	D1 antag -40 (no result: Epigenetic derep)
CCCCC[C@@H](/C=C/C=C\CCCCCCCCCC(=O)O)OO	none (no result: TRHR ag, TRHR PAM, D1 PAM, D1 antag, D1 ag)
CCCCC/C=C\C/C=C\C/C=C\C/C=C\CCCC(=O)OCCN	none (no result: TRHR ag, TRHR PAM, D1 PAM, D1 antag, D1 ag)
COc1ccc(OC)c(-n2c(O)c(/C=C3\C=Nc4ccccc43)c(=O)[nH]c2=O)c1	none (no result: Epigenetic derep)
CCN(CC)c1ccc(N=Cc2c(O)n(Cc3ccco3)c(=O)[nH]c2=O)cc1	D1 ag 31, Epigenetic derep inconclusive
[O-][n+]1onc2c1CCC1N(O)CCC21O (stereo not given)	D1 antag -30
CN(N=O)c1cc(O)ccc1O	none
COC(=O)C1=C(c2ccc(F)cc2OCc2ccccc2)C[C@@H]2CC[C@H]1N2C(=O)NC1Cc2ccccc2C1	D1 antag -31 (no result: Epigenetic derep)
CCN1C(=O)NC(=O)/C(=C\c2cn(CC(=O)N3CCCCC3C)c3ccccc23)C1=O (stereo not given)	D1 antag -30 (no result: Epigenetic derep)
CCC(=O)Nc1ccc(N2CCN(CC)CC2)c(Cl)c1	none
C=CCC1(C(C)CCC)C(=O)N=C(S)NC1=O (stereo not given)	none (no result: TRHR ag, TRHR PAM, D1 PAM, D1 antag, D1 ag)
N#Cc1ccc(NC(=O)CN2CCCCCC2)cc1Cl	none (no result: Epigenetic derep)
COc1ccccc1CCNCc1ccc(OC)c(OC)c1OC	TRHR PAM 39
COC(=O)NC/C=C\c1nc(CC/C=C\C(=O)O[C@H]2C[C@H]3CC(=O)O[C@@H](/C=C\CC(C)C)C[C@@H]4CC[C@H](C)[C@H](C[C@@H](OC)C[C@H](C2)O3)O4)co1	none (no result: TRHR ag, TRHR PAM, D1 PAM, D1 antag, D1 ag)
Cc1oc2ccc(O)c(CN3CCCCCC3)c2c1C(=O)Nc1cccc(Cl)c1C	Epigenetic derep inconclusive
CC(C)[C@@]1(NC(=O)[C@@H]2C[C@H]3c4cccc5[nH]cc(c45)C[C@@H]3N(C)C2)O[C@@]2(O)[C@H]3CCCN3C(=O)[C@H](Cc3ccccc3)N2C1=O	none (no result: TRHR ag, TRHR PAM, D1 PAM, D1 antag, D1 ag)
C=CCc1cc(OC)c2c(c1OC)OCO2	none (no result: TRHR ag, TRHR PAM, D1 PAM, D1 antag, D1 ag)
CN1CCN(c2nc(N)c(Br)c(Cl)n2)CC1	D1 antag -34
CCCCCCCCCCCCC/C=C/[C@@H](O)[C@@H](N)COP(=O)([O-])OCC[N+](C)(C)C	none (no result: TRHR ag, TRHR PAM, D1 PAM, D1 antag, D1 ag)
COC(=O)C1=C(c2cccc(OCc3ccccc3)c2)C[C@@H]2CC[C@H]1N2C(=O)NCc1cc(C)oc1C(F)(F)F	D1 antag -31 (no result: Epigenetic derep)
COc1ccc2c(c1)CC1(CN2C)C(=O)NC(=O)N(c2ccc(F)cc2)C1=O (stereo not given)	D1 antag -82
CC(=O)O[C@H]1C[C@@H]2CC[C@@H]3[C@H](CC[C@]4(C)C(=O)CC[C@@H]34)[C@@]2(C)C[C@@H]1OC(C)=O	D1 antag -41 (no result: Epigenetic derep)
COC(=O)C12CC3=CCC4C(=O)N(c5ccccc5)C(=O)C4C3Cc3ccccc3[C@@H]1CNC2=O (stereo not given in full)	none (no result: TRHR ag, TRHR PAM, D1 PAM, D1 antag, D1 ag)
CCN(CCO)c1ccc(N=Cc2c(O)n(C)c(=S)[nH]c2=O)cc1	D1 ag 75
